Assay outcomes (PubChem BioAssay)
This is a sample that favours compounds with a hit; in the whole collection about 3.6% have one here.
Pf apPOL inh = Pf-apPOL DNA polymerase inhibition; AID 1794808; hit rate 0.25% among 210,000; Recombinant Pf-apPOL, molecular beacon fluorescence, 1.5 h; inhibition, % at 10 µM
mHTT CaM bind = mHTT-calmodulin interaction abrogation | P42858 | AlphaScreen His-mHTT/GST-CaM binding, luminescence | inhibition, % at 15 µM | hit rate 3.6% among 190,000 | AID 1671202
Hits are given with their value; . = inactive; / = not tested or not shown; ! = not active in a repeat. No stated cut-off is given here; in the data, active means inhibition above about 50%; inactive means the rest.

SMILES | Pf apPOL inh | mHTT CaM bind
Nc1nc2c(nc(N=Nc3c(O)[nH]c4ccccc34)n2C2OC(CO)C(O)C2O)c(=O)[nH]1 (configuration not stated) | / | 63
COc1cccc(-c2nc(C3CCCN(C(=O)c4cc(C)ccc4C)C3)no2)c1 (configuration not stated) | . | .
O=C(c1c(F)cccc1F)N1CCCC(c2ccnc(-c3cccc(F)c3)n2)C1 (configuration not stated) | . | .
Cc1ccc(C(=O)N2CCCC3(C2)Nc2cccnc2NC3=NCc2ccccc2)cn1 (configuration not stated) | . | .
CCNC(=O)c1cccc2c1CCN2C(=O)CC | . | 100.2
CC(C)(C)NC(=O)/C(=C\c1cccs1)NC(=O)c1cccs1 | . | .
O=[N+]([O-])c1ccccc1S(=O)(=O)Nc1ccc(Cl)c(Cl)c1 | . | .
COc1ccc(CN2CCc3nc(N4CCN(c5ccc(F)cc5)CC4)ncc3C2)cc1 | . | .
CN(C)CC(O)COc1ccc(C(C)(C)CC(C)(C)C)cc1 (configuration not stated) | . | 99.3
COc1ccccc1C1CC(c2cccc(F)c2)=NN1C(=O)CN1CCOCC1 (configuration not stated) | . | 65.7
O=C(NCc1cccs1)c1ccc(S(=O)(=O)NCc2ccc3c(c2)OCO3)o1 | . | .
COCCN=C1Nc2ccccc2NC12CCCN(C(=O)Cc1ccc(Cl)cc1)C2 (configuration not stated) | . | 99.9
O=C(NC(Nc1cccc(C(F)(F)F)c1)C(=O)c1ccccc1)c1cccs1 (configuration not stated) | . | 83
O=C(NCc1ccco1)Nc1ccc2nc(-c3ccco3)c(-c3ccco3)nc2c1 | . | 96
O=C(Nc1ccc(F)c(F)c1)C(=O)N1CCN(Cc2ccc3c(c2)OCO3)CC1 | . | .
CCCCOc1ccc(-c2nc(C=Nc3ccc(Cl)cc3)c(O)o2)cc1 | . | .
COc1ccc(CN2CCN(c3ccccn3)CC2)c(OC)c1OC | . | .
CCCn1ncc(N2CCC(C(=O)NC(CC)CC)CC2)cc1=O | . | .
Cc1nc(-c2ccncc2)nc2c1CC(=O)N2CC1CCCCC1 | . | .
CCOc1ccc(N2C(=O)CC(NCc3ccc(F)cc3)C2=O)cc1 (configuration not stated) | . | .
Cc1ccc(C)c(NC(=O)Cc2nc(-c3ccccc3)n[nH]2)c1 | . | .
O=[N+]([O-])c1ccc(-c2csc(Nc3cc(Cl)cc(Cl)c3)n2)cc1 | . | .
O=C1c2cccc(Cl)c2C(=O)c2cccc(Cl)c21 | . | .
O=C(CCS(=O)(=O)c1ccc(Br)s1)Nc1ccc(F)c(F)c1 | . | .
Cc1ccc(C(=O)Nc2nnc3ccccn23)cc1 | . | .
SMILES | Pf apPOL inh | mHTT CaM bind
Cc1nn(Cc2ccc(Cl)cc2)c(C)c1NC(=O)c1noc2c1CCCC2 | . | 96
CCOc1ccc(N2C(=O)CSC2c2cccc([N+](=O)[O-])c2)cc1 (configuration not stated) | . | .
c1ccc(Nc2nc(-c3ccccn3)cs2)nc1 | . | 100.2
COc1cc(/C=C/c2nc3ccccc3c(=O)n2CCO)ccc1O | . | .
O=C1CSC(=O)N1CCOc1ccc(F)cc1 | . | .
O=C(CSCc1ccc(F)cc1)N1CCC2(CC1)Nc1cc(F)ccc1-n1cccc12 | . | 100
CN1CCN(Cc2c(O)ccc3c2OC(=Cc2c[nH]c4ccccc24)C3=O)CC1 | . | .
N#COc1ccc(Oc2ccc(OC#N)cc2)cc1 | . | 97
Cc1ccc(/C=C2\C(=O)Nc3ccc(Br)cc32)cc1 | . | .
CCn1c(=O)c2c(ncn2Cc2ccccc2)n(-c2ccccc2C)c1=O | . | .
O=C(Cc1ccc(F)cc1)N1CCCC1c1nc(-c2cccc(Cl)c2)no1 (configuration not stated) | . | .
Cc1cc(N2CCN(C(=O)c3cccs3)CC2)c(F)cc1[N+](=O)[O-] | . | .
CC1CC(C)CN(CCCNC(=O)c2ccc(CS(=O)(=O)Cc3ccccc3Cl)o2)C1 (configuration not stated) | . | .
COc1cc(OC)cc(N2CCN(Cc3ccc(F)cc3)C(C)C2=O)c1 (configuration not stated) | . | 79
CC(=O)NC(=O)c1cccc2cccc(I)c12 | . | /
Cc1cc2c3c(C)n(C)c(C)c3c(C)nn2c1 | . | 79
CCCC1CCC2(CCCN2CCOC(=S)Nc2ccccc2OC)CC1 (configuration not stated) | . | .
c1ccc(CNc2nc(-c3ccncc3)nc3c2CCC3)nc1 | . | .
O=C(Nc1ccc(NC(=O)C2CCCC2)cc1)C1CCCC1 | . | .
O=C1OCCN1C(=O)[C@H]1[C@H](c2ccc(Cl)cc2)C(c2ccc(F)cc2)=NN1c1ccccc1 | . | 72
Cc1nn(C)c(C)c1Sc1ccc(Br)cc1 | . | 59.7!
CC(=O)Nc1cccc(N2CC(C(=O)NCc3ccccc3C)CC2=O)c1 (configuration not stated) | . | .
COc1cc(CNc2ccc(C)cc2Br)cc(OC)c1OC | . | .
COc1cc(C2CC(=O)c3cnc(NC(=O)c4ccccc4)nc3C2)cc(OC)c1OC (configuration not stated) | . | .
COc1ccc(OC)c(C2CC(=O)Nc3n[nH]c(-c4ccccc4)c32)c1 (configuration not stated) | . | 93.6
SMILES | Pf apPOL inh | mHTT CaM bind
Cc1cc(Cl)c(OCCCN2CCOCC2)c(Br)c1 | . | .
C=C1CCN([C@@H](CC(C)C)C(=O)NCCCc2ccccc2)S(=O)(=O)c2ccccc21 | . | 65
Cc1cccc(NC(=O)c2cc(I)ccc2Cl)c1C | . | .
Cc1ccccc1C(=O)N1CCN(c2ccc(NC(=O)c3cccc(F)c3)cn2)CC1 | . | .
Cc1cc(O)c(N=Cc2cc3c(cc2[N+](=O)[O-])OCO3)cc1C | . | 70.0
CCC(C)NC(=O)C1=C2CCCN2c2ccc(F)cc2S1(=O)=O (configuration not stated) | . | .
CCCCS(=O)(=O)N1CCC(Oc2ccc(-n3cnnn3)cc2)CC1 | . | .
c1ccc(-c2n[nH]c(C3CCCN3Cc3ccccn3)n2)cc1 (configuration not stated) | . | 100
CN1CC(=Cc2ccco2)C(=O)C(=Cc2ccco2)C1 | 71 | /
O=C(CCc1nnc(-c2ccc(F)cc2)[nH]c1=O)NC1CC1 | . | .
COc1cccc(C(=O)Nc2c3c(nn2-c2ccc(C)cc2C)CSC3)c1OC | . | 50.0
CC1=NOC(=O)/C1=C/c1ccc(OCc2ccc(F)cc2)c(Cl)c1 | . | .
Cc1nc(C(=O)Nc2ccccc2)c(C)n1C1CCN(S(C)(=O)=O)CC1 | . | .
OCCN(CCO)c1nc(N2CCCCC2)c2nc(N(CCO)CCO)nc(N3CCCCC3)c2n1 | 61 | /
CCC(C(=O)Nc1cc(OC)cc(OC)c1)c1ccccc1 (configuration not stated) | . | .
CCN(CC)c1ccc(C2N(C(=O)c3ccccc3)CCN2S(=O)(=O)c2ccccc2)cc1 (configuration not stated) | . | .
COc1cc(/C=C(\C#N)c2nc(-c3ccccc3)cs2)ccc1O | . | 97
COc1ccccc1CN1CCc2nc(N3CCN(c4ncccn4)CC3)ncc2C1 | . | 100
Cc1ccc(-c2nc3cc(C)ccn3c2NC(=O)C(Cl)Cl)cc1 | . | 57
CCCSc1ncccc1C(=O)Nc1cc(C(C)(C)C)sc1C(C)=O | . | /
CCC(=O)Nc1c(-c2cccc(OC)c2)n[nH]c1CC | 70 | 91
